A short description of test [1]: antimalarial activity against Dd2 strain (AID 2302;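 active = growth inhibition above 50% at the single 2 µM test dose, taken to imply half-maximal potency below 2 µM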;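 also: 0% = DMSO untreated growth and 100% = chloroquine plus artemisinin killed control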). The conditions noted are these: P. falciparum Dd2 in RBCs, LDH growth readout, 72 h; at 2 µM; stronger effect = higher value.
Test [2] in a line: human hepatoma cell viability loss – ATP luminescence, cytotoxicity control for P. falciparum antimalarial project, primary screen (AID 2303;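 active = inhibition above 50%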;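 also: 0% = DMSO wells and 100% = digitonin-killed cells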). The conditions noted are these: HepG2 viability, 24-48 h, at 10 µM, stronger effect = higher value.
The target of test [3] is L-lactate dehydrogenase (Plasmodium falciparum (isolate CDC / Honduras)) (UniProt Q27743). Nature of the test: PfLDH activity inhibition – cell lysate, 3D7 strain, counter-screen for P. falciparum growth inhibition project (AID 2304).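 Also: 0% = vehicle and 100% = reference inhibitor.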 The following applies: P. falciparum 3D7 crude extract, LDH APAD/NBT absorbance; at 2 µM; stronger effect = higher value.
Sequence of L-lactate dehydrogenase (Plasmodium falciparum (isolate CDC / Honduras)) (Q27743 whole entry, looked up): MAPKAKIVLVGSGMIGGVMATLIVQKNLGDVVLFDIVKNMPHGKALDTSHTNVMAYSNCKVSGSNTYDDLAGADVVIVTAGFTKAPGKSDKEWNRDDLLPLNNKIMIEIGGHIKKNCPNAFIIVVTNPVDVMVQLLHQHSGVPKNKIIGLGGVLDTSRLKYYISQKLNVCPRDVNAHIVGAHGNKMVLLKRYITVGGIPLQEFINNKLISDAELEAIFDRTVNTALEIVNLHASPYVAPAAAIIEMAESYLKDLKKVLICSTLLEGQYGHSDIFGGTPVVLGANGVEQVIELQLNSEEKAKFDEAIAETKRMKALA
Test [4] is described as follows: inhibition of 3D7 malaria parasite growth – strain 3D7 (AID 2306).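 Also: 0% = DMSO wells and 100% = chloroquine plus artemisinin control wells.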 The following applies: P. falciparum 3D7 erythrocytic growth, LDH absorbance, 72 h; at 2 µM; stronger effect = higher value.
The target in test [5] is Calcium-dependent protein kinase 1 (Plasmodium falciparum (isolate 3D7)) (UniProt P62344). The experiment in a line: PfCDPK1 kinase inhibitors, biochemical, TCAMS library (AID 1159585; cut-off not given, nearly all actives have IC50 up to about 0.98 µM;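 also: inhibitors leave more ATP so luminescence rises with inhibition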). The following applies: recombinant PfCDPK1, Kinase-Glo ATP depletion luminescence.
Sequence of Calcium-dependent protein kinase 1 (Plasmodium falciparum (isolate 3D7)) (P62344 whole entry, looked up): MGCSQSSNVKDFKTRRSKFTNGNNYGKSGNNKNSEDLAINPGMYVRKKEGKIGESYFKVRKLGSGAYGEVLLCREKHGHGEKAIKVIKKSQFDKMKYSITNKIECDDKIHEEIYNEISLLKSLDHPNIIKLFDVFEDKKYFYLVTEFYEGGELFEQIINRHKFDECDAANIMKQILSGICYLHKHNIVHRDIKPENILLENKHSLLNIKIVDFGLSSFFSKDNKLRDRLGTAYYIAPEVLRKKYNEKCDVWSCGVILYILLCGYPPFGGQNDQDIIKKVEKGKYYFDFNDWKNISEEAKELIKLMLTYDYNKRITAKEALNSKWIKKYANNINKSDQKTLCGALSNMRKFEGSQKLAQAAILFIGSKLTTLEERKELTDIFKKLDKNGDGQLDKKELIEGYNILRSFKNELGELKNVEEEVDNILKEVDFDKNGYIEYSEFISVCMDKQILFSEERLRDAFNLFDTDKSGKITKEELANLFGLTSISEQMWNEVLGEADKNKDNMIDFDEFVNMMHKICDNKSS
The target in test [6] is Plasmodium falciparum protein kinase 6 (PK6, PF3D7_1337100) (UniProt Q8IDW1). The experiment in a line: PfPK6 kinase inhibitors, biochemical, TCAMS library (AID 1159586). The conditions noted are these: recombinant PfPK6, Kinase-Glo ATP depletion luminescence. A general note: In Kinase-Glo more light means more ATP remaining.
Sequence of Plasmodium falciparum protein kinase 6 (PK6, PF3D7_1337100) (Q8IDW1 1-305): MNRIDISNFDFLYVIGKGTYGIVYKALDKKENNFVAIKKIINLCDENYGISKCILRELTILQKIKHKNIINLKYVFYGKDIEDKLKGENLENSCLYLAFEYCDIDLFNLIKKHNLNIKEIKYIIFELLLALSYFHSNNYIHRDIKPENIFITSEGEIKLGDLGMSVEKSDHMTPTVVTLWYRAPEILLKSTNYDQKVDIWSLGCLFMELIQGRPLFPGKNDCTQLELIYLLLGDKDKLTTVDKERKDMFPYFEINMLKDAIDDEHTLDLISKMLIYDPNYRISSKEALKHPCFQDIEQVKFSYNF
In test [7] the target is Protein kinase 7 (PK7), Plasmodium falciparum 3D7 (PF3D7_0213400) (UniProt Q7YTF7). The experiment in a line: inhibition of Plasmodium PK7 catalytic activity – biochemical, TCAMS antimalarial set, Kinase-Glo luminescence (AID 1159587). The following applies: recombinant PfPK7, Kinase-Glo ATP depletion luminescence.
Sequence of Protein kinase 7 (PK7), Plasmodium falciparum 3D7 (PF3D7_0213400) (Q7YTF7 1-343): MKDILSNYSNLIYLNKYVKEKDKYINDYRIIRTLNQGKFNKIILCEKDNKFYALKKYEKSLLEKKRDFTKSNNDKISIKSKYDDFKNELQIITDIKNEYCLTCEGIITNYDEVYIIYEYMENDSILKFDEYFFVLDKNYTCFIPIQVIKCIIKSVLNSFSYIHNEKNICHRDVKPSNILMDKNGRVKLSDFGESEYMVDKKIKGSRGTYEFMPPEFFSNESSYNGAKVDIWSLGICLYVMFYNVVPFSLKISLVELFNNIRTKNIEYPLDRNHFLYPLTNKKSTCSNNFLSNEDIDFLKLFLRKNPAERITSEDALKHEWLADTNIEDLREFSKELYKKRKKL
The target of test [8] is Calcium-dependent protein kinase 4 (Plasmodium falciparum (isolate 3D7)) (UniProt Q8IBS5). The experiment in a line: PfCDPK4 kinase inhibitors, biochemical, TCAMS library (AID 1159588; cut-off not given, nearly all actives have IC50 up to about 0.91 µM). The conditions noted are these: recombinant PfCDPK4, Kinase-Glo ATP depletion luminescence.
Sequence of Calcium-dependent protein kinase 4 (Plasmodium falciparum (isolate 3D7)) (Q8IBS5 whole entry, looked up): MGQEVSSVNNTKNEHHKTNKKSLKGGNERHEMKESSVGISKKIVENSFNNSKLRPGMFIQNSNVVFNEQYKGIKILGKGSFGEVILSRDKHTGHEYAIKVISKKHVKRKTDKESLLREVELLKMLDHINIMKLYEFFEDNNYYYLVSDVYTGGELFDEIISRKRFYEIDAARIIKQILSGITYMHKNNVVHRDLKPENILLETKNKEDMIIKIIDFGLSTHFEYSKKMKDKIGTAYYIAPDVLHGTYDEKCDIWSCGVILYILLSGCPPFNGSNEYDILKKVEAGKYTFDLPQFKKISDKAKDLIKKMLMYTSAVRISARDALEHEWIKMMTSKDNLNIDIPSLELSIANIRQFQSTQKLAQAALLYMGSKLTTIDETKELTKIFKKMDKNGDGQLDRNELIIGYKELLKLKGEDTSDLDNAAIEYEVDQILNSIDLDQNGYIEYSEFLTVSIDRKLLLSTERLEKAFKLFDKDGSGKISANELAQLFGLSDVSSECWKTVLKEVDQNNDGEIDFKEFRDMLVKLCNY

Values without a mark were called inactive. For part of these data: Results with a measured potency or affinity are listed apart. Calls of active or inactive are those of the source. Unless noted, no rule for the calls is given here.

In general, inhibition refers to the drop in the measured response relative to a control, in per cent. For `COc1cc(-c2ccccc2)ccc1C(=O)Nc1ccc2c(c1)N(C)CCC2`, the growth inhibition in test [1] was 75% (active); in test [4], 85% (active). The inhibition in test [2] was 15%; in test [3], -4%. Besides, the outcome in test [5], in test [6], in test [7] and in test [8] was inactive.
For the molecule `CC(C)(Oc1c(C2CCN(CCCCNC(=O)c3ccc(-c4ccc(C#N)cc4)cc3)CC2)ccc2c1CCCC2)C(N)=O`, the growth inhibition is 82% (active) in test [1] and 100% (active) in test [4]. The values for the inhibition in test [2] and in test [3] were 34% and 6%, respectively. The result in test [5], in test [6], in test [7] and in test [8] was inactive.
`Fc1ccc2c(NN=Cc3ccccc3F)ccnc2c1`: the growth inhibition in test [1] is 99% (active); in test [4], 101% (active). The results for the inhibition in test [2] and in test [3] were 10% and -1%, respectively. Further, the outcome in test [5], in test [6], in test [7] and in test [8] was inactive.
As to `COc1ccccc1NC(=O)Nc1ccc(-c2ccc(-c3nc4c(C)cccc4[nH]3)s2)cc1`, the values for the growth inhibition in test [1] and in test [4] were 99% (active) and 100% (active), respectively. Also, the values for the inhibition in test [2] and in test [3] were 71% (active) and 0%, respectively. Besides, the outcome in test [5], in test [6], in test [7] and in test [8] was inactive.
Take `CCCN(CCC)C(=O)c1cc(C(=O)N[C@@H](Cc2ccccc2)[C@H](O)CNCc2cccc(C(F)(F)F)c2)cc(N2CCCCS2(=O)=O)c1`: the growth inhibition was 74% (active) in test [1] and 99% (active) in test [4]. Besides, the results for the inhibition in test [2] and in test [3] were -5% and 3%, respectively. Moreover, the result in test [5], in test [6], in test [7] and in test [8] was inactive.
Take `Cc1ccc2c(OCCN3CCC(Cc4cc5c(cc4F)OCC(=O)N5)CC3)cc(F)cc2n1`: the figures for the growth inhibition in test [1] and in test [4] were 71% (active) and 100% (active), respectively. Besides, the inhibition is 27% in test [2] and 3% in test [3]. Further, the outcome in test [5], in test [6], in test [7] and in test [8] was inactive.
On to `CC(C)CNC(=O)c1ccnc(-c2ccc(CNCCCc3ccccc3)cc2)c1`, for which the growth inhibition in test [1] is 22%; in test [4] it was 99% (active). Besides, the inhibition is 12% in test [2] and -3% in test [3]. The result in test [5], in test [6], in test [7] and in test [8] was inactive.
`COc1ccc(C2CC(=O)C3=C(C2)NC(C)=C(C(=O)OC2CCCC2)C3c2cccc(O)c2)cc1` (stereo not drawn): the growth inhibition in test [1] is 83% (active); in test [4], 88% (active). The results for the inhibition in test [2] and in test [3] were -6% and -2%, respectively. Moreover, the outcome in test [5], in test [6], in test [7] and in test [8] was inactive.
In the case of `O=[N+]([O-])c1cccc(CNCC2CCN(Cc3ccc(Cl)c(Cl)c3)CC2)c1`, the growth inhibition in test [1] is 41%; in test [4], 101% (active). Moreover, the results for the inhibition in test [2] and in test [3] were 9% and 4%, respectively. In addition, the outcome in test [5], in test [6], in test [7] and in test [8] was inactive.
Regarding `COc1cccc(C2CCN(CCN3CCC(NC(=O)c4ccc(-c5ccc(C(F)(F)F)cc5)cc4)CC3)CC2)c1`, the growth inhibition in test [1] and in test [4] was 99% (active) throughout. The inhibition was 46% in test [2] and -7% in test [3]. Moreover, the outcome in test [5], in test [6], in test [7] and in test [8] was inactive.
In the case of `CCCCOc1c(CCNCCCCNCCc2cc(F)c3ccccc3c2OCCCC)cc(F)c2ccccc12`, the growth inhibition in test [1] was 78% (active); in test [4], 96% (active). In addition, the inhibition in test [2] was 97% (active); in test [3], -3%. In addition, the outcome in test [5], in test [6], in test [7] and in test [8] was inactive.
For the molecule `NCC1CCCN1Cc1ccc(-c2cccc(-c3nc4ccc(C(F)(F)F)cc4[nH]3)c2)cc1` (stereo not drawn), the growth inhibition was 97% (active) in test [1] and 99% (active) in test [4]. The inhibition is 24% in test [2] and 1% in test [3]. Further, the result in test [5], in test [6], in test [7] and in test [8] was inactive.
With `CC(CN1CCN(C)CC1)C(=O)Nc1cccc(-c2cccc(-c3nc4ccccc4[nH]3)c2)c1` (stereo not drawn), the growth inhibition in test [1] is 19%; in test [4] it was 88% (active). In addition, the inhibition is 23% in test [2] and -3% in test [3]. Moreover, the result in test [5], in test [6], in test [7] and in test [8] was inactive.
Turning to `Cc1ccccc1C1CCN(c2ncc(C(=O)NC3CC3)cc2Cl)CC1`, the growth inhibition in test [1] and in test [4] was 96% (active) in each case. In addition, the inhibition in test [2] was 22%; in test [3], -1%. In addition, the outcome in test [5], in test [6], in test [7] and in test [8] was inactive.
With `COc1cc(NC(=O)/C=C/c2ccccc2OC(F)(F)F)cc(OCCN2CCN(CCN3CCOCC3)CC2)c1`, the growth inhibition was 25% in test [1] and 98% (active) in test [4]. The inhibition in test [2] is 20%; in test [3], -1%. Besides, the outcome in test [5], in test [6], in test [7] and in test [8] was inactive.
As to `COc1ccc(CNC2CCN(C)CC2)cc1-c1ccc(S(=O)(=O)NCc2ccccc2)c(C)c1`, the growth inhibition is 98% (active) in test [1] and 100% (active) in test [4]. Further, the inhibition in test [2] is 81% (active); in test [3], 3%. For the same molecule, the result in test [5], in test [6], in test [7] and in test [8] was inactive.
For the molecule `Cc1cc(C)n(Cc2ccc(C(=O)NCC3CCCCC3)cc2)n1`, the growth inhibition is 1% in test [1] and 95% (active) in test [4]. Besides, the inhibition in test [2] was 0%; in test [3], 2%. For the same molecule, the result in test [5], in test [6], in test [7] and in test [8] was inactive.
Regarding `CCN1CCN(c2cc(C)c3cc(NC(=O)c4ccc(OC)c([N+](=O)[O-])c4)ccc3n2)CC1`, the growth inhibition in test [1] is 93% (active); in test [4] it was 100% (active). For the same molecule, the inhibition in test [2] is 25%; in test [3] it was 0%. Besides, the result in test [5], in test [6], in test [7] and in test [8] was inactive.
On to `CCN(CC)CCN(Cc1ccc(-c2ccc(C#N)cc2)cc1)C(=O)Cn1c(CCc2cccc(F)c2F)nc(=O)c2ccccc21`, for which the growth inhibition in test [1] is 46%; in test [4], 100% (active). The inhibition in test [2] is 31%; in test [3], -1%. Moreover, the result in test [5], in test [6], in test [7] and in test [8] was inactive.
On to `O=C(NCCCCN1CCC(c2ccc3c(c2OCc2ccccn2)CCCC3)CC1)c1ccc(NC(=O)c2ccc(Cl)cc2)cc1`, for which the values for the growth inhibition in test [1] and in test [4] were 70% (active) and 101% (active), respectively. Also, the inhibition is 31% in test [2] and -3% in test [3]. Also, the outcome in test [5], in test [6], in test [7] and in test [8] was inactive.
As to `O=C(Nc1cccc(CN2CCCN(Cc3cccc(O)c3)CC2)c1)c1ccc2ccccc2c1`, the growth inhibition in test [1] is 42%; in test [4] it was 97% (active). For the same molecule, the results for the inhibition in test [2] and in test [3] were 21% and -4%, respectively. For the same molecule, the outcome in test [5], in test [6], in test [7] and in test [8] was inactive.
